# Measurements: ChEMBL document CHEMBL4296182, “CO-ADD screening of NIH NCI Diversity Set V”
# Test system: Acinetobacter baumannii
# Experiment: Antibacterial activity against Acinetobacter baumannii ATCC 19606 (CO-ADD:GN_034); MIC in CAMBH media using NBS plates, by Resazurin F(560/590)
# Format: functional
# Conditions: Concentration 20 uM, ASSAY_TEST Inhibition of Bacterial Growth, detection method Resazurin, Fluorescence (ex560/em590), MEDIA CAMHB, plate type 384well, CORNING #3640, time 18 hr
row,SMILES,Inhibition
1,CCC(C)n1c(C)cc(=O)n1C(C)CC (stereo not drawn),-5.44%
2,CC(C)(C)N1CCC1CN (stereo not drawn),-8.31%
3,CCOc1ccc(/C=C2\CCc3ccccc3C2=O)cc1,-2.84%
4,Cc1ccc(S(=O)(=O)NC(=O)Nc2nccs2)cc1,-9.13%
5,NC(=O)CCC(C(=O)O)N1C(=O)C2C3CCC(C3)C2C1=O (stereo not drawn),-4.02%
6,Cn1ncc2c(NCc3ccccc3)ncnc21,-15.8%
7,N#CNC(=N)c1ccccc1,1.21%
8,CCOC(=O)/C=C/c1nc(O)c(C)c(C(=O)OCC)n1,-11.68%
9,Nc1o[nH]c(=O)c1C1CCCCC1,-3.3%
10,CCCCOc1ccc(OC(=O)Nc2cc(Cl)ccc2OC)cc1,6.78%
11,O=C(COc1cc(Cl)c(Cl)cc1Cl)Nc1ccc([N+](=O)[O-])cc1Cl,-3.59%
12,NNC(=O)Cc1cc(O)[nH]n1,-1.89%
13,Cc1cccc(Nc2sc(C(=O)c3cc4cc(Cl)ccc4o3)c(N)c2C#N)c1,-13.03%
14,S=C1N(c2ccccc2)CN(C2CCCCC2)CN1c1ccccc1,12.71%
15,[O-]/[N+](=C\c1ccccc1)CC1(O)CCCCC1,10.28%
16,COc1cc(-c2ccc(Nc3ccccc3C(=O)O)c(OC)c2)ccc1Nc1ccccc1C(=O)O,8.67%
17,O[C@@H](c1cc(-c2ccc(C(F)(F)F)cc2)nc(C(F)(F)F)c1)[C@H]1CCCCN1,7.22%
18,N#Cc1cnn(-c2cccc(Cl)c2)c1-n1cccc1,-21.29%
19,Cc1cccc(C)c1NC(=O)NCc1ccco1,7.13%

row,SMILES,Inhibition
1,NC(=O)Oc1cccc(OC(N)=O)c1,-13.95%
2,COc1ccc(C2OC3=Nc4cc(C)c(C)cc4NC3=C2O)cc1 (stereo not drawn),6.66%
3,CC1(C)CC(=O)C(CC(=O)c2ccccc2)=C(NNC(=N)N)C1,8.18%
4,COc1ccc2c(c1)C(=O)C1NC(=O)NC(=O)C1(Br)N2 (stereo not drawn),-10.78%
5,[O-][n+]1nc2ccccc2c2ccccc21,-1.94%
6,NC(=O)N/N=C1\CC2CC1C1C=CCC21 (stereo not drawn),-14.41%
7,Sc1cnnc2ccccc12,-12.95%
8,NC(=O)c1cc2c3ccccc3ccn2c1-c1ccccc1,-5.02%
9,CC12CCC(/C(=N/c3ccc(/N=C4\C(=O)C5(C)CCC4C5(C)C)cc3)C1=O)C2(C)C,-9.62%
10,O=C(Nc1ccc(Oc2ccc(NC(=O)Nc3ccccc3Cl)cc2)cc1)Nc1ccccc1Cl,-10.42%
11,COCC(=O)OC1CCn2c1nc1c2C(=O)C(C)=C(NC(C)=O)C1=O (stereo not drawn),12.44%
12,O=c1nc2onnc2c(/C=N\O)[nH]1,-9.04%
13,O=C(O)CSc1ccc(NC(=O)Nc2ccccc2F)cc1,6.88%
14,Nc1cc(-c2ccccc2)ccc1O,-7.9%
15,O=C1/C(=N\c2cccc(Cl)c2)CC(c2ccc(Cl)cc2)N1c1cccc(Cl)c1 (stereo not drawn),-11.7%
16,CC(=O)NS(=O)(=O)c1ccc2sc(C)nc2c1,-11.67%
17,COc1ccc(/C(C#N)=C/c2cccnc2)cc1,-13.68%
18,Cn1cnc([N+](=O)[O-])c1Sc1nnc(-c2cccnc2)n1C,15.57%
19,CN(C)c1ccc(/C=C(\C#N)C(=O)c2ccccc2)cc1,-12.37%
